Hit rate of the full screen: of about 370,000 compounds, about 2,800 (0.76%) were called active. What follows is part of a selection rich in actives, with near analogues and random picks from the rest. A number with no mark means an inactive call. Rule as the data show it: active = inhibition above about 21%; inactive = the rest.
biological target: E3 ubiquitin-protein ligase UHRF1 (Homo sapiens) (UniProt Q96T88); experiment: blockers of UHRF1 binding to methyl-oligo – biochemical, TR-FRET, human UHRF1, single concentration, counter-screen for MBD2 inhibitor project, primary screen (AID 687016); details: UHRF1 binding to methylated oligo, at 4.4 µM, stronger effect = higher value;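 also: UHRF1 SRA domain binding a hemimethylated CpG hairpin DNA probe; 0% = median of test compound wells and 100% = reference inhibitor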
Sequence (Q96T88 whole entry, looked up, the tested form may be a part): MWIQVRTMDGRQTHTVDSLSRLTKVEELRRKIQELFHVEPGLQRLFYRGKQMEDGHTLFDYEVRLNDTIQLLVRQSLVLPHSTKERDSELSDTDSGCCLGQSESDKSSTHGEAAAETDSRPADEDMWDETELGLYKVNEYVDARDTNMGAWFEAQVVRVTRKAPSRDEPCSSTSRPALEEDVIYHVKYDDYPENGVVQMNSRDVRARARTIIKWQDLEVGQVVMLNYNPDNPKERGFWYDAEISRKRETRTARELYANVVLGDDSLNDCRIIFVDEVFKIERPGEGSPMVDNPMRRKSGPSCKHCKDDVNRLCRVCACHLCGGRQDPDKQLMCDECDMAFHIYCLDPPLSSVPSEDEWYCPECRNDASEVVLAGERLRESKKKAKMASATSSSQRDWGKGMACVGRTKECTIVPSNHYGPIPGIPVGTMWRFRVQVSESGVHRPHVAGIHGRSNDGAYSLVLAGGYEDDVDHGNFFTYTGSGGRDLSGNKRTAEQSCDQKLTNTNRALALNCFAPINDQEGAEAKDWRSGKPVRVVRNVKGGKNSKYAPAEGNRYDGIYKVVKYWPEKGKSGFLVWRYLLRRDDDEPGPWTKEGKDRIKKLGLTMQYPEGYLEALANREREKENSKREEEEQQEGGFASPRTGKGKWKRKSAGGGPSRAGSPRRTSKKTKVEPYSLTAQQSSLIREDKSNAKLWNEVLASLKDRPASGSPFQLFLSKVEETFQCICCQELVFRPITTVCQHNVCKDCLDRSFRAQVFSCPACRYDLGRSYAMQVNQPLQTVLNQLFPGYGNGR

Row | Structure (SMILES) | inhibition
1 | O=C(NC1CCCC1)C1CSCCS(=O)(=O)N1Cc1ccccc1 (stereo not given) | -0.6%
2 | Nc1ncnc2c1ncn2[C@@H]1O[C@H](C(=O)N2CCSC2)[C@@H](O)[C@H]1O | 2.48%
3 | CCc1ccccc1NC(=O)CSc1nnc(-c2cccs2)o1 | 1.37%
4 | COC1=C[C@H](C(=O)NCCNC(C)=O)[C@H](C)[C@@H](c2ccccc2)CC1=O | -3.81%
5 | CCOc1ccc(N(CC(=O)NCCOc2ccccc2OC)S(=O)(=O)c2ccccc2)cc1 | 28% (active)
6 | CC(C)CSc1nnc(-c2cccnc2)n1Cc1ccccc1 | -0.61%
7 | CC(=O)c1cccc(-c2cnc3c(NC=O)cc(-c4ccc(N5CCN(C)CC5)cc4)cn23)c1 | -0.16%
8 | COC(=O)c1ccc2nc(-c3ccc(C)cc3)c(Cc3ccc(OC)cc3C)n2c1 | 21.6% (active)
9 | COC(=O)[C@]12C[C@H](CC(=O)NCCc3ccccc3OC)C(=O)N(Cc3ccco3)C1=C[C@H](C(C)C)O[C@@H]2C1CC1 | 3.75%
10 | COC(=O)C12C=C3CC(c4ccccc4)=C3C(=O)N1Cc1[nH]c3ccccc3c1C2 (stereo not given) | -0.85%
11 | COc1cccc(CNC(=O)CNS(=O)(=O)c2ccc3nc(C)sc3c2)c1OC | -1.45%
12 | Cc1ccc(COC(=O)CN2C(=O)NC3(CCCC3)C2=O)cc1 | 42.5% (active)
13 | COc1ccc2[nH]c3c(C)c4cc[n+](C)cc4c(C)c3c2c1 | 92.9% (active)
14 | S=C(NCc1ccc(Cl)cc1)NC12CC3CC(CC(C3)C1)C2 | -0.38%
15 | CC(Cc1cccs1)NC(=O)c1cccc(Cl)c1 (stereo not given) | -1.41%
16 | CCOC(=O)N1CCN(C(=O)C[C@@H]2C(=O)N(CCc3ccc(Cl)cc3)C3=CCCC[C@]32C(=O)OCC)CC1 | -0.31%
17 | COC(=O)[C@]12C[C@H](CC(=O)N3CCN(C(=O)C4CC4)CC3)C(=O)N(CCC3=CCCCC3)C1=C[C@H](C(C)C)O[C@@H]2C1CC1 | -0.03%
18 | Cc1cccc(NC(=O)CSc2nnc(CCNC(=O)OC(C)(C)C)o2)c1C | 2.63%
19 | CCN(Cc1ccccc1)C(=O)CSc1nc(C)cc2c1C(=O)OC2 | 26% (active)
20 | COc1ccc(C2CC=C(C(=O)O)C(c3ccccc3F)N2S(=O)(=O)c2ccc(C)cc2)cc1OC (stereo not given) | -0.43%
21 | CCOC(=O)[C@]12CCCC3=C1N(CCC3)C(=O)[C@@H](CC(=O)NCC13CC4CC(CC(C4)C1)C3)C2 | -0.2%
22 | CN(CCO)c1cccc2c1S(=O)(=O)N(Cc1cn(Cc3ccc(C(F)(F)F)cc3)nn1)Cc1ccccc1O2 | 1.05%

Row | Structure (SMILES) | inhibition
23 | CSc1nnc(SCc2nc3sc(C(=O)O)c(C)c3c(=O)[nH]2)s1 | 32.3% (active)
24 | O=C(OC12CCCN(C1)/C(=C/c1ccccc1)C2)c1ccco1 (stereo not given) | 3.41%
25 | O=C(CCCCCN1C(=O)C2C3C=CC(C3)C2C1=O)Nc1ccccc1 (stereo not given) | -1.94%
26 | O=C(Nc1ccc(N2CCN(C(=O)c3cccs3)CC2)cc1)c1cccnc1Cl | -0.07%
27 | CC(C)(C)c1ccc(C(=O)Nc2cc(Cl)c(Br)cc2C(=O)O)cc1 | 3.66%
28 | COc1ccc([C@H]2OC(=O)C[C@H]2C(=O)N2CCN(c3ccccc3F)CC2)cc1OC | -2.23%
29 | C=CCN1C(C(=O)OC)CN(Cc2cn(Cc3ccccc3)nn2)CCS1(=O)=O (stereo not given) | 15.8%
30 | C=CCc1cccc2cc(C(=O)N3CCN(C(=O)OCC)CC3)c(=O)oc12 | -2.84%
31 | Cc1ccccc1Cn1c2ccccc2c2cnn(CC(=O)NCc3ccco3)c(=O)c21 | 22.5% (active)
32 | COC(=O)c1ccc2nc(-c3ccc(Cl)cc3)c(Cc3cccc(F)c3)n2c1 | 10.2%
33 | COC(=O)c1sc(N)c(C(=O)OC)c1COC(=O)CNS(=O)(=O)c1ccc(C)cc1 | -0.33%
34 | O=C(NC1CCC1)c1ccc(C#CC2CC2)cn1 | 1.8%
35 | O=C(Nc1cccc(F)c1)c1cc(-c2ccco2)nc2ccccc12 | 23% (active)
36 | Cc1cc([N+](=O)[O-])nn1CC(=O)Nc1ccc(Cc2ccncc2)cc1 | -2.12%
37 | CCOC(=O)N1CCN(C(=O)C[C@H]2C[C@@]3(C(=O)OC)C(=C[C@H](C(C)(C)C)O[C@@H]3C)N(Cc3ccc(Cl)cc3Cl)C2=O)CC1 | 0.78%
38 | CCCCN(C)Cc1c(C)[nH]c2ccc(Cl)cc2c1=O | 27% (active)
39 | COc1ccc(-c2nnc(SCC(=O)c3ccc4c(c3)OCCO4)o2)cc1 | -0.81%
40 | Cc1ccc(C(=O)COC(=O)CCCC(=O)NC2CCCCC2)cc1[N+](=O)[O-] | 48.1% (active)
41 | COC(=O)[C@]12C[C@H](CC(=O)NCc3cccc4ccccc34)C(=O)N(CCc3ccc(OC)c(OC)c3)C1=C[C@H](C1CCCC1)O[C@@H]2C | 0%
42 | Cc1ccc(-c2nnc(SCC(=O)Nc3ccc(Oc4ccccc4)cc3)n2Cc2ccco2)cc1 | -0.31%
43 | N#Cc1ccccc1OC[C@@H](O)CN1CCC(C(O)(c2ccccc2)c2ccccc2)CC1 | -2.62%
44 | Cc1ccc(S(=O)(=O)N(CC(=O)NN=C2CCN(C)CC2)c2ccc(F)cc2)cc1 | -0.56%

Row | Structure (SMILES) | inhibition
45 | O=C(OCC#CCSc1nnc(-c2ccco2)o1)c1ccc(F)cc1 | -3.52%
46 | C=CCN1[C@H](CC(C)C)COc2cccc(N3CCCC3)c2S1(=O)=O | -0.17%
47 | O=C(NCCCNC(=O)c1ccccc1Cl)c1cnccn1 | 4.5%
48 | O=C(NCCCc1ccccc1)[C@H](Cc1ccccc1)NC1(C(=O)NCCc2c[nH]c3ccccc23)CCC1 | 0.93%
49 | COc1cccc(Cn2cc(COC(=O)Nc3ccc(F)cc3)nn2)c1 | 0.48%
50 | CCN(C(=O)COC(=O)c1cc(S(=O)(=O)N2CCc3ccccc32)ccc1OC)C1CCS(=O)(=O)C1 (stereo not given) | -0.66%
51 | CCCCCN1CCCCC(NC(=O)C(C)CCC)C1=O (stereo not given) | -0.32%
52 | CCOCCOC(=O)C1=C(C)NC(=O)NC1c1ccc2c(c1)OCO2 (stereo not given) | 31.3% (active)
53 | COc1ccc(CCNC(=O)CN(c2ccccc2)S(=O)(=O)c2ccccc2)cc1 | 1.05%
54 | O=C(c1ccccc1)c1ccc(-c2ccccc2C(=O)NC2CCCCN(Cc3ccc(Cl)cc3)C2=O)cc1 (stereo not given) | -0.04%
55 | COc1cc2[nH]c(=S)n(CCN3CCCCC3C)c(=O)c2cc1OC (stereo not given) | 8.11%
56 | O=C(Nc1cc(F)cc(F)c1)OC1CCC12CCC(c1ccccc1)CC2 (stereo not given) | -0.77%
57 | CNS(=O)(=O)c1cccc(C(=O)NC2CCCc3ccccc32)c1 (stereo not given) | -0.54%
58 | CCN(CC)Cc1nc2sc(C)c(C)c2c(=O)[nH]1 | 2.13%
59 | CC(=O)Nc1c(-c2ccc(C)cc2)nc2ccc(Cl)cn12 | -0.52%
60 | Cc1noc(C)c1S(=O)(=O)N1CCCC(C(=O)Nc2nccs2)C1 (stereo not given) | -1.61%
61 | c1ccc(CNCc2ccc(CNCc3ccccc3)cc2)cc1 | -2.85%
62 | N#Cc1ccccc1CN1C(=O)S/C(=C/c2cccn2-c2cccc(C(=O)O)c2)C1=O | 21.4% (active)
63 | O=C(O)c1cc(S(=O)(=O)NC2CCCc3ccccc32)ccc1O (stereo not given) | 26.4% (active)
64 | O=C(c1c[nH]c2ccccc12)N1CCC(Oc2cccnc2)CC1 | -3.48%
65 | CC1(C)C(=O)Nc2ccccc2N1C(=O)COC(=O)Cn1cnc2ccccc2c1=O | 1.64%
66 | Cc1noc(C)c1NC(=O)Nc1cccc2c1O[C@H](CN(C)C(=O)Nc1ccccc1)[C@@H](C)CN([C@H](C)CO)C2=O | -2.78%

Row | Structure (SMILES) | inhibition
67 | Cc1cc(C)c2nc3nc(C)cc(C)c3c(N)c2c1 | 26.9% (active)
68 | CN(C)C(=O)c1cccc(-c2cnc3c(NC=O)cc(-c4ccc(C(=O)N5CCOCC5)cc4)cn23)c1 | -6.57%
69 | O=C(CCS(=O)(=O)c1ccccc1)Nc1ccc(Cl)c(Cl)c1 | 3.31%
70 | COc1nc(Oc2ccc(=O)n(C)n2)nc(N(C)C)n1 | -0.4%
71 | COC(=O)[C@@]12CCCCC=C1N(CCc1ccc(Cl)cc1)C(=O)[C@H]2CC(=O)NCc1ccc(OC)c(OC)c1 | 0.86%
72 | CC(C)c1ccc(C2C(C#N)=C(N)Oc3c2oc(CO)cc3=O)cc1 (stereo not given) | -3.69%
73 | CCC(NC(=O)C1C2C=CC3(CN(Cc4ccccc4)C(=O)C13)O2)c1ccccc1 (stereo not given) | 0.23%
74 | Cc1ccc2nc3c(cc(C(=O)NCCc4ccccc4)c(=N)n3CC3CCCO3)c(=O)n2c1 (stereo not given) | -6.46%
75 | Cc1nc(SCC(=O)NC2CCCCC2C)c(C#N)c(C)c1C (stereo not given) | 3.02%
76 | COC(=O)c1cc(S(=O)(=O)N2CCN(C(=O)C3CCCO3)CC2)cn1C (stereo not given) | -1.8%
77 | CCOC(=O)C1CCN(C(=O)C(C)(C)NC(=O)Nc2ccc(F)c(F)c2)CC1 | 2.59%
78 | O=S(=O)(Cc1ccccc1)c1nc2ccccc2n1Cc1ccccn1 | 0.93%
79 | O=C(Nc1c(-c2ccccc2)nc2c(Br)cc(Br)cn12)c1ccco1 | 1.55%
80 | CCOC(=O)[C@]12CCCC=C1N(Cc1ccc(OC)cc1)C(=O)[C@@H]2CC(=O)N1CCOCC1 | -0.91%
81 | COC(=O)C1CN(CCc2ccccc2)CCS(=O)(=O)N1Cc1cccc(Cl)c1 (stereo not given) | 1.44%
82 | CN(CCc1ccccc1)C(=O)Cn1nc(-c2ccccc2)ccc1=O | 1.78%
83 | CCn1c2ccccc2c2cc(NC(=O)CSc3nnc(-c4ccccc4)n3-c3ccc(C)cc3)ccc21 | -2.76%
84 | COc1c(C)cc(C(=O)C2CCCN(S(=O)(=O)c3c(C)noc3C)C2)cc1C (stereo not given) | 20.7% (active)
85 | O=C(NCCC1=CCCCC1)C1CCN(S(=O)(=O)c2ccc(Cl)s2)CC1 | -0.71%
